Shown are actives, neighbours in structure and some others; about 2.7% of the full set was active somewhere.
GLP1R cytotox = qHTS of GLP-1 Receptor Inverse Agonists: Cytotox Screen; Potency, µM (doses to about 38.3 µM), inactives show at the top dose activity change, negative = inhibition, usual class: inhibitors; AID 624418, 2012; 410,000 compounds, 0.13% hits; HEK293 cAMP-luciferase reporter cells, luminescence, 24 h;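 further: loss of luciferase light is scored as toxicity; on the % scale 0 is the no-effect control and ±100 the full control effect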
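Quantitative HTS format, 1536 wells, 200 cells/uL seeded. Compounds: 23 nL, 24 h, 37 °C. Detection: luciferase reagent, luminescence at 12 min RT; decreased signal taken as cytotoxic.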
GLP-1R agonist = qHTS of GLP-1 Receptor Agonists | Glucagon-like peptide 1 receptor (Homo sapiens), P43220 | HEK293 GLP-1R CRE-luciferase, luminescence, 4-6 h; cells express a hypersensitive GLP-1R form | Potency, µM (doses to about 45.6 µM), for inactives: at the highest dose activation, usual class: activators | 380,000 compounds, 0.007% hits | AID 624172, 2012; further: % of control where 0% means no effect
Target sequence (P43220 whole entry, looked up): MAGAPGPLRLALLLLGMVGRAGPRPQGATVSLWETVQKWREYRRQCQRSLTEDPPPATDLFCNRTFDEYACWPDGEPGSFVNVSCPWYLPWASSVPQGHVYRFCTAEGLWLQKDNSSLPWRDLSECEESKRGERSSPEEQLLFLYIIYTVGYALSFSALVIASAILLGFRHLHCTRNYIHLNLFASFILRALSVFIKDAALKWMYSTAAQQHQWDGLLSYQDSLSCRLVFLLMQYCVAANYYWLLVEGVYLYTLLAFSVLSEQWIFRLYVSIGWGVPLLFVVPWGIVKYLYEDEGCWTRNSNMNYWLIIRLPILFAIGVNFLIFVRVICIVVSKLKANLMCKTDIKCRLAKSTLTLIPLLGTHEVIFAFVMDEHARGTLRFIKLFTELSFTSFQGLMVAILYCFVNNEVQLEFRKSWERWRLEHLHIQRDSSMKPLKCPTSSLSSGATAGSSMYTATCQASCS
Integrin act MD = qHTS for Activators of Integrin-Mediated Alleviation for Muscular Dystrophy | alpha7betagal myoblasts, beta-gal FDG fluorescence, 48 h | Potency, µM (top dose mostly 38.3 µM), without a hit: top-dose activation, hits mostly activators | 350,000 compounds, 0.064% hits | AID 624291, 2012;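 further: 100% = response of the positive control SU9516; nearly all actives have a fitted effect of over 60% in size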
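Alpha7betagal+/- myoblasts (passage 13) were plated 16-24 hr, then exposed to compounds (1:260 dilution of DMSO stock) for 48 hours at 37C. After MPER lysis, β-galactosidase reporter activity was read as FDG fluorescence (ex 480/em 540) after 30 minutes.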
BRCA1 expr act = qHTS Assay to Identify Small Molecule Activators of BRCA1 Expression; AID 624202, 2012; 380,000 compounds, 1.1% hits; Potency, µM (highest dose often 46.1 µM), for inactives: top-dose activation, hits mostly activators; MCF7-BRCA1-FFLuc reporter, luminescence, 48 h; response scale: scaled: vehicle 0%, 10 µM genistein 100%; further: nearly all actives have a fitted effect of over 80% in size
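Using MCF7 cells harboring a BRCA1 firefly luciferase reporter, plated 2 h before compound pinning, the screen measured luminescence after 48 h incubation. Responses were normalized to DMSO and 10 microM genistein, then fitted for concentration-effect.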
GLP1R inv ag = qHTS of GLP-1 Receptor Inverse Agonists (Inhibition Mode). AID 624417, 2012. Glucagon-like peptide 1 receptor (Homo sapiens), P43220. Potency, µM (titrated, usually from 38.3 µM), inactives show top-dose activity change, negative = inhibition, usual class: inhibitors. HEK293 GLP-1R CRE-luciferase, luminescence, 24 h; GLP-1R form is constitutively active. 410,000 compounds, 1.6% hits; further: on the % scale 0 is the no-effect control and ±100 the full control effect; nearly all actives have a fitted effect of over 55% in size
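Assay principle: reduced luminescence from a cAMP-responsive reporter in HEK293 cells co-expressing a constitutively active GLP-1R. Conditions: 24 hr compound incubation, 37 deg C, 5% CO2.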
Active calls of the source: *; ? = inconclusive; nt = no result shown; [ ] = another dose, or the depositor's remark. The call rests on the fitted dose curve; in most records, active means well fitted curve in the direction sought with a large enough effect; inconclusive means small, poorly fitted or top-dose-only effect, or another doubt; inactive means no such curve, though single readings can be large; an effect the other way counts as inactive or inconclusive. Potency means the concentration at half of the fitted maximal effect.

SMILES	GLP1R cytotox	GLP-1R agonist	Integrin act MD	BRCA1 expr act	GLP1R inv ag
CCOc1ccccc1NC(=O)Nc1ccc2c(c1)CCC2	-15%	13%	8%	55%	10µM*
N#CC(C#N)=NNc1ccc(S(=O)(=O)N2CCCCC2)cc1	?	-51%	-22%	-50%	1.3µM*
CC(=O)c1ccc(-c2ccc([C@H]3[C@@H]4C=CCC[C@@]4(C)C(=O)N3Cc3ccccc3)c(F)c2)cc1	-5%	-6%	-31%	-69%	11µM*
CCn1c(=O)c(C(=O)NCCN2CCCCC2)c(O)c2ccccc21	?	3%	-13%	1%	2.8µM*
CCOC(=O)c1ccc(-c2c(-c3ccccc3OC)sc3ccc(OC)cc23)cc1F	17%	-2%	35%	-68%	11µM*
Cc1nn(C)c(C)c1CNC(=O)Nc1ccc(Cl)cc1	6%[7.66 µM]	3%	-5%	6.3µM*	24%[7.66 µM]
S=C(NCc1ccccc1)NNc1ccccc1	8.9µM*	1%	0%	-33%	10µM*
N#Cc1cc(C#N)c(N2CCN(c3cccc(Cl)n3)CC2)nc1N	-3%	7%	-8%[7.66 µM]	8.9µM*	0%
CCc1ccc(C(O)c2ncc(-c3cccc(C(F)(F)F)c3)[nH]2)cc1 (configuration not stated)	-4%	1%	nt	-7%	?
CCOc1ccccc1N1CC(c2nc3ccccc3n2CCCCOc2ccccc2)CC1=O (configuration not stated)	1%	nt	nt	nt	1%
CSc1ccc(/C=C/c2ccnc3ccccc23)cc1	nt	nt	nt	4.5µM*	nt
NC(=O)[C@H]1CC2(CC(c3cccc(NC(=O)COc4ccc(Cl)cc4)c3)=NO2)CN1C(=O)c1ccc(Cl)cc1 (some centres not stated)	-24%	-10%	-41%	-69%	?
O=C(O)c1ccc(N/N=C/c2cccc3nccnc23)cc1	-16%	2%	-24%	13µM*	12%
CN(C)c1ccc(N=Nc2ccc(S(N)(=O)=O)cc2)cc1	?	0%	-17%	2µM*	-6%
Cc1ccccc1Cn1c(CN2CCC(C(=O)NCCN(C)C)CC2)cc2ccccc21	1%	nt	nt	nt	-9%
CCCn1c2ccccc2c2cnn(CC(=O)N(C)c3ccc(F)cc3)c(=O)c21	-2%	nt	nt	nt	9%
CC(C)C(=O)NC(c1cccc([N+](=O)[O-])c1)c1ccc2cccnc2c1O (configuration not stated)	2.5µM*	-14%	-11%	-82%	?
CC(C)(C)C(=O)N1CCc2cc(-c3csc(N)n3)ccc21	-13%	-20%	-4%	-64%	?
N#Cc1nc(-c2ccccc2F)oc1NCCc1ccccc1	6%	27%	13%	?	-3%
CN1CCN(C2CCCCC2NS(=O)(=O)c2ccccc2)CC1 (configuration not stated)	-1%	-1%	0%	0%	-6%
O=C(CNC(=O)Cn1ccc2ccccc2c1=O)NCCCN1CCN(c2cccc(Cl)c2)CC1	11%	-1%	-9%	-22%	10µM*
COc1cccc(NC(=O)CCc2c(C)nc3ncnn3c2C)c1	-4%	-2%	nt	15%	3%
COc1cccc(NC(=O)C2CCN(S(=O)(=O)c3cccc4nonc34)CC2)c1	1%	1%	nt	-2%	-3%
CSc1nc(-c2ccco2)nn1C(=O)Cc1ccccc1	6%	-8%	17%	6%	40%
NC(=O)C1CC(=O)N(c2ccc(OCc3ccc(Cl)cc3Cl)cc2)C1 (configuration not stated)	-13%	12%	4%	44%	15%
SMILES	GLP1R cytotox	GLP-1R agonist	Integrin act MD	BRCA1 expr act	GLP1R inv ag
Cc1ccccc1C(=O)c1cccn1CC(=O)NCCCN1CCc2ccccc2C1	4%	3%	-27%	-23%	10µM*
COc1ccc(C(O)(C(=O)NNc2ccc(C)cc2)c2cccs2)cc1 (configuration not stated)	18%	-5%	2%	3%	2.5µM*
CC(C)(C)c1ccc(C(=O)NC(=S)N2CCOCC2)cc1	?	8%	-13%	10µM*	-17%
CCC(Sc1nnc(-c2ccc(C)c(Cl)c2)n1CC)C(=O)Nc1nccs1 (configuration not stated)	0%	7%	-6%	-53%	6.3µM*
CCOC(=O)/C=C1/SCC(=O)N1Cc1ccc(Br)cc1	-8%	11%	7%	-23%	5.6µM*
CC1C=CC(C)C(C(=O)c2ccccc2)C1C(=O)c1ccccc1 (configuration not stated)	7%	6%	-10%	6%	13µM*
CCOc1ccc(OCC)c(NC(=O)CCc2nc3cccnc3n2Cc2cccs2)c1	26%	nt	nt	nt	-15%
CCc1ccc(NC(=O)C2CCCN(c3nn4cc(-c5ccc(OC)cc5)nc4s3)C2)cc1 (configuration not stated)	-4%	nt	nt	nt	12%
Cc1ccc(C(=O)NCCc2ccc(S(N)(=O)=O)cc2)cc1-n1cnc2cccnc21	1%	nt	nt	nt	2%
Cc1c(C(=O)Nc2cccc(F)c2)cnn1-c1ccccc1	9%	1%	17%	?	?
CC1CCN(C(=O)c2cc3c(ccc4ccccc43)o2)CC1	25%	-1%	?	-2%	10µM*
COc1ccc(C(=O)C[n+]2ccc(Cl)c3ccc(Cl)cc32)cc1	nt	nt	nt	7%	nt
O=C(Cn1cnc2ccccc2c1=O)Nc1ccc2c(c1)OCCO2	3%	-9%	?	3.2µM*	6%
CC1(C)CC(=O)c2cc(C(=O)Nc3cccc4ccccc34)c(=O)[nH]c2C1	nt	nt	nt	-64%	nt
CN(C(=O)CO)c1c(I)c(C(=O)NCC(O)CO)c(I)c(C(=O)NCC(O)CO)c1I (configuration not stated)	nt	-6%	nt	nt	nt
CC1CCN(Cc2c(C(=O)N/N=C/c3cc(Br)ccc3O)nnn2-c2nonc2N)CC1	124%	-1%	-40%	-44%	4µM*
O=S(=O)(c1ccccc1)N(Cc1nc(-c2ccccc2)no1)C1CCCCC1	5%	7%	-30%	-42%	6.3µM*
CN(c1nc(-c2ccc(Br)cc2)cs1)C1CCS(=O)(=O)C1 (configuration not stated)	-3%	3%	-21%	11µM*	-4%
Cc1nnc(NC(=O)CSc2nnc(CCNC(=O)c3ccccc3F)n2C)s1	15%	5%	11µM*	6%	7%
CCOc1ccc(-n2c(C)nc3cc(C(=O)NC4CCCC4)ccc32)cc1	-6%	nt	nt	nt	?
COc1cc(C(=O)N2CCc3c([nH]c4ccccc34)C2c2ccc(C)cc2)cc(OC)c1OC (configuration not stated)	-14%	nt	nt	nt	?
CCc1nn(CCCC(=O)N2CCN(c3cccc(C)c3C)CC2)c(=O)c2cc3occc3n12	-5%	24%	-19%	-23%	11µM*

Assay outcomes from PubChem.
